Measured values published in PubChem BioAssay.
For some assays here: Measured potencies and affinities stand elsewhere. Activity calls are given as the source filed them. Unless noted, no rule for the calls is given here.

Assays:
[1] = antimalarial activity against Dd2 strain (AID 2302;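 active = growth inhibition above 50% at the single 2 µM test dose, taken to imply half-maximal potency below 2 µM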;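 also: 0% = DMSO untreated growth and 100% = chloroquine plus artemisinin killed control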); details: P. falciparum Dd2 in RBCs, LDH growth readout, 72 h; at 2 µM; stronger effect = higher value
[2] = human hepatoma cell viability loss – ATP luminescence, cytotoxicity control for P. falciparum antimalarial project, primary screen (AID 2303;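 active = inhibition above 50%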;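 also: 0% = DMSO wells and 100% = digitonin-killed cells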); details: HepG2 viability, 24-48 h, at 10 µM, stronger effect = higher value
[3] = biological target: L-lactate dehydrogenase (Plasmodium falciparum (isolate CDC / Honduras)) (UniProt Q27743); assay: PfLDH activity inhibition – cell lysate, 3D7 strain, counter-screen for P. falciparum growth inhibition project (AID 2304);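 also: 0% = vehicle and 100% = reference inhibitor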; details: P. falciparum 3D7 crude extract, LDH APAD/NBT absorbance; at 2 µM; stronger effect = higher value
Sequence of L-lactate dehydrogenase (Plasmodium falciparum (isolate CDC / Honduras)) (Q27743 whole entry, looked up): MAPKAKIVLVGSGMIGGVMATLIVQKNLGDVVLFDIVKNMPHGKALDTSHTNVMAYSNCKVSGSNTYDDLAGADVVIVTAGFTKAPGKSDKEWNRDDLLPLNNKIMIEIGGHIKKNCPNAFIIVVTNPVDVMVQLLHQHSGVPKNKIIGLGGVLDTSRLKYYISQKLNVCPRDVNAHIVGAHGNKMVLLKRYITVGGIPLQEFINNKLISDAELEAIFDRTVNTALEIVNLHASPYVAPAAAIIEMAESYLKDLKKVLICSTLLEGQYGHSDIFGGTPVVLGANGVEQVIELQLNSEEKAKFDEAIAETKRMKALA

[4] = inhibition of 3D7 malaria parasite growth – strain 3D7 (AID 2306);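 also: 0% = DMSO wells and 100% = chloroquine plus artemisinin control wells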; details: P. falciparum 3D7 erythrocytic growth, LDH absorbance, 72 h; at 2 µM; stronger effect = higher value
[5] = biological target: Calcium-dependent protein kinase 1 (Plasmodium falciparum (isolate 3D7)) (UniProt P62344); assay: PfCDPK1 kinase inhibitors, biochemical, TCAMS library (AID 1159585; cut-off not given, nearly all actives have IC50 up to about 0.98 µM;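 also: inhibitors leave more ATP so luminescence rises with inhibition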); details: recombinant PfCDPK1, Kinase-Glo ATP depletion luminescence
Sequence of Calcium-dependent protein kinase 1 (Plasmodium falciparum (isolate 3D7)) (P62344 whole entry, looked up): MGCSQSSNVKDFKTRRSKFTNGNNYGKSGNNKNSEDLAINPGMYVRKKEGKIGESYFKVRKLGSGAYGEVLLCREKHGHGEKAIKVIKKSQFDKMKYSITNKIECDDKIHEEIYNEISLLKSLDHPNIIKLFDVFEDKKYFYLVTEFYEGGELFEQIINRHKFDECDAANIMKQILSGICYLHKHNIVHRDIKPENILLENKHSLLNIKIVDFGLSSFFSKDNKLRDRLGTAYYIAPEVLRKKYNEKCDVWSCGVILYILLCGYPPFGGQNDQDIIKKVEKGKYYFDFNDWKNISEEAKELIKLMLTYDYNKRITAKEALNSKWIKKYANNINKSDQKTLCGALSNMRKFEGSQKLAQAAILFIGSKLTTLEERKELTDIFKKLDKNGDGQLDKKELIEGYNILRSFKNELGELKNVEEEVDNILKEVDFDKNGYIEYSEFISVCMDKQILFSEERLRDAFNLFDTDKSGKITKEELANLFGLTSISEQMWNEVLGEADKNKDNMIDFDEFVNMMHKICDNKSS

[6] = biological target: Plasmodium falciparum protein kinase 6 (PK6, PF3D7_1337100) (UniProt Q8IDW1); assay: PfPK6 kinase inhibitors, biochemical, TCAMS library (AID 1159586); details: recombinant PfPK6, Kinase-Glo ATP depletion luminescence
Sequence of Plasmodium falciparum protein kinase 6 (PK6, PF3D7_1337100) (Q8IDW1 1-305): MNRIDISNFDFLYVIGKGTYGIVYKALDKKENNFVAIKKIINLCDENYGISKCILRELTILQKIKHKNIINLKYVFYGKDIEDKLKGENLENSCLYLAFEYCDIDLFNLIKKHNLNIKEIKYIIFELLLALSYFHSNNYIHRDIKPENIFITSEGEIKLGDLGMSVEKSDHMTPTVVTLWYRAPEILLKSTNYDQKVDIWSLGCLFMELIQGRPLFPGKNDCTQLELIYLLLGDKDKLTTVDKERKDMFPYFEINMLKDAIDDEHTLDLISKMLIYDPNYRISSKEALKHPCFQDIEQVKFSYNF

[7] = biological target: Protein kinase 7 (PK7), Plasmodium falciparum 3D7 (PF3D7_0213400) (UniProt Q7YTF7); assay: inhibition of Plasmodium PK7 catalytic activity – biochemical, TCAMS antimalarial set, Kinase-Glo luminescence (AID 1159587); details: recombinant PfPK7, Kinase-Glo ATP depletion luminescence
Sequence of Protein kinase 7 (PK7), Plasmodium falciparum 3D7 (PF3D7_0213400) (Q7YTF7 1-343): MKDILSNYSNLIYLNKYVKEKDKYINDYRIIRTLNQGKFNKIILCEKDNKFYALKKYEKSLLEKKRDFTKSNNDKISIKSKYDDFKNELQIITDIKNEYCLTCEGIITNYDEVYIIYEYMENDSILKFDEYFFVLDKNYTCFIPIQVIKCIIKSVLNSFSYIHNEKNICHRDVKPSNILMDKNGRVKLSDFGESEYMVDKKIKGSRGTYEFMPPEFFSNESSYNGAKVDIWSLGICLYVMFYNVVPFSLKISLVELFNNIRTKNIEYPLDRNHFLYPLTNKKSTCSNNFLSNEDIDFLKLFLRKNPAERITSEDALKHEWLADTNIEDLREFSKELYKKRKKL

[8] = biological target: Calcium-dependent protein kinase 4 (Plasmodium falciparum (isolate 3D7)) (UniProt Q8IBS5); assay: PfCDPK4 kinase inhibitors, biochemical, TCAMS library (AID 1159588; cut-off not given, nearly all actives have IC50 up to about 0.91 µM); details: recombinant PfCDPK4, Kinase-Glo ATP depletion luminescence
Sequence of Calcium-dependent protein kinase 4 (Plasmodium falciparum (isolate 3D7)) (Q8IBS5 whole entry, looked up): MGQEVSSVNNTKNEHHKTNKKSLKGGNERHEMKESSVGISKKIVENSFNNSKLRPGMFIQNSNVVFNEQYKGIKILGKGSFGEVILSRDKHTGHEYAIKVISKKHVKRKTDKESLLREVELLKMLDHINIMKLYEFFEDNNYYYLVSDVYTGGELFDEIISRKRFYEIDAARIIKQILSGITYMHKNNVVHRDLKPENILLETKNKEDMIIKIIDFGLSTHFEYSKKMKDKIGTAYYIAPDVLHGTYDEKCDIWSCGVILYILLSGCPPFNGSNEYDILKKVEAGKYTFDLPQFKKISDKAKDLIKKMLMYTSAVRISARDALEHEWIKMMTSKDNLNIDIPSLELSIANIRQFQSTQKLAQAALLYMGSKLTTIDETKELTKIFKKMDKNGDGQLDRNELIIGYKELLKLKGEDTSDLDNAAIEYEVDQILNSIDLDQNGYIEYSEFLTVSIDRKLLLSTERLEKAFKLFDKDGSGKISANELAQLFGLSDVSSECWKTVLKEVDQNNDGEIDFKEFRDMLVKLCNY

COc1ccccc1CCNc1nc(C)cc(N[C@@H](CC(C)C)C(=O)NCCc2ccccc2)n1
inactive: inhibition [2] 12% | inhibition [3] -2% | outcome [5] | outcome [6] | outcome [7] | outcome [8]
active: growth inhibition [1] 81% | growth inhibition [4] 97%

CC(C)(C)c1ccc(CN2CCC(CNC(=O)c3cc(-c4cccc(Cl)c4)cs3)C2)cc1 (stereo not given)
active: growth inhibition [1] 83% | growth inhibition [4] 101%
inactive: inhibition [2] 44% | inhibition [3] 1% | outcome [5] | outcome [6] | outcome [7] | outcome [8]

COc1ccc(-c2nc(NC(=O)CS(=O)(=O)c3ccc(F)cc3)sc2C)cc1
inactive: inhibition [2] 20% | inhibition [3] -3% | outcome [5] | outcome [6] | outcome [7] | outcome [8]
active: growth inhibition [1] 99% | growth inhibition [4] 100%

O=C(/C=C/c1ccc(Cl)c(Cl)c1)N1CCC(CCN2CCC(c3c[nH]c4cc5c(cc34)OCO5)CC2)CC1
inactive: inhibition [2] 46% | inhibition [3] -4% | outcome [5] | outcome [6] | outcome [7] | outcome [8]
active: growth inhibition [1] 65% | growth inhibition [4] 99%

Cc1cc(N[C@@H](CC(C)C)C(=O)NCCOc2ccccc2)nc(NCCOc2ccccc2)n1
inactive: growth inhibition [1] 6% | inhibition [2] -4% | inhibition [3] -2% | outcome [5] | outcome [6] | outcome [7] | outcome [8]
active: growth inhibition [4] 89%

COc1cc(Cc2cnc(N)nc2N)cc(OCCNC(=O)OCc2ccccc2)c1OC
inactive: growth inhibition [1] -3% | inhibition [2] 6% | inhibition [3] 4% | outcome [5] | outcome [6] | outcome [7] | outcome [8]
active: growth inhibition [4] 93%

O=C(N[C@H]1CCN(CCc2ccc(O[C@H]3CCNC3)c(F)c2)C1)c1ccc(Cl)c(Cl)c1
active: growth inhibition [4] 95%
inactive: growth inhibition [1] 23% | inhibition [2] 39% | inhibition [3] 2% | outcome [5] | outcome [6] | outcome [7] | outcome [8]

O=C(NCCc1ccccc1)N(Cc1ccccc1-c1ccc(CNC2CCCC2)cc1)C1CCN(Cc2ccccc2)CC1
active: growth inhibition [1] 95% | inhibition [2] 96% | growth inhibition [4] 96%
inactive: inhibition [3] 1% | outcome [5] | outcome [6] | outcome [7] | outcome [8]

COc1cc2nc(N3CCC(CNC(=O)c4cc5ccccc5s4)CC3)nc(N)c2cc1OC
active: growth inhibition [1] 101% | growth inhibition [4] 101%
inactive: inhibition [2] 8% | inhibition [3] 2% | outcome [5] | outcome [6] | outcome [7] | outcome [8]

CC(C)Cc1cn(-c2nc(-c3nc4ccccc4[nH]3)cs2)c2cc(Cl)ccc12
active: growth inhibition [1] 68% | growth inhibition [4] 99%
inactive: inhibition [2] 9% | inhibition [3] -3% | outcome [5] | outcome [6] | outcome [7] | outcome [8]

Cc1c(CN2CCC(N3CCC(C(=O)NC4CC4)CC3)CC2)[nH]c2c(Cl)cccc12
inactive: growth inhibition [1] 3% | inhibition [2] 22% | inhibition [3] 1% | outcome [5] | outcome [6] | outcome [7] | outcome [8]
active: growth inhibition [4] 92%

CCCC(=O)Nc1ccc(OCCCN(Cc2ccccc2OC(F)(F)F)c2ccc(C#N)c(C(F)(F)F)c2)cc1
active: growth inhibition [1] 95% | growth inhibition [4] 94%
inactive: inhibition [2] 0% | inhibition [3] -2% | outcome [5] | outcome [6] | outcome [7] | outcome [8]

COCCN1CCN(Cc2cccc(-c3ccc(-c4nc5ccccc5[nH]4)cc3)c2)CC1
active: growth inhibition [1] 50% | growth inhibition [4] 100%
inactive: inhibition [2] 9% | inhibition [3] 1% | outcome [5] | outcome [6] | outcome [7] | outcome [8]

COc1ccc2nc(C)cc(NN=Cc3cccc(F)c3)c2c1
active: growth inhibition [1] 100% | growth inhibition [4] 100%
inactive: inhibition [2] 2% | inhibition [3] 1% | outcome [5] | outcome [6] | outcome [7] | outcome [8]

FC(F)(F)c1ccc2nc(-c3ccc(-c4ccc(CN5CCN(c6cnccn6)CC5)cc4)s3)[nH]c2c1
inactive: inhibition [2] 23% | inhibition [3] -7% | outcome [5] | outcome [6] | outcome [7] | outcome [8]
active: growth inhibition [1] 99% | growth inhibition [4] 101%

CCN(CCCN1CCCCC1)c1cc(C)nc(Nc2ccc(Cl)cc2)n1
active: growth inhibition [1] 82% | growth inhibition [4] 101%
inactive: inhibition [2] 23% | inhibition [3] -2% | outcome [5] | outcome [6] | outcome [7] | outcome [8]

O=[N+]([O-])c1nc(Br)n(Cc2ccc(Cl)cc2)n1
active: growth inhibition [1] 95% | growth inhibition [4] 96%
inactive: inhibition [2] -3% | inhibition [3] -1% | outcome [5] | outcome [6] | outcome [7] | outcome [8]

COC(=O)c1ccc2c(-c3nc4ccc(OC)cc4[nH]3)c[nH]c2c1
active: growth inhibition [4] 95%
inactive: growth inhibition [1] 31% | inhibition [2] 0% | inhibition [3] 5% | outcome [5] | outcome [6] | outcome [7] | outcome [8]

COc1cccc(OCC2CCCN(CCCCNC(=O)c3ccc(NC(=O)c4ccc(Cl)cc4)cc3)C2)c1 (stereo not given)
inactive: growth inhibition [1] 49% | inhibition [2] 33% | inhibition [3] 7% | outcome [5] | outcome [6] | outcome [7] | outcome [8]
active: growth inhibition [4] 100%

CN(CCCNc1ccc(C(=O)Nc2ccc(C(F)(F)F)cc2)cc1[N+](=O)[O-])Cc1ccccc1
inactive: growth inhibition [1] 48% | inhibition [2] 25% | inhibition [3] -9% | outcome [5] | outcome [6] | outcome [7] | outcome [8]
active: growth inhibition [4] 100%

CC(C)NCc1ccc(-c2cccc(NC(=O)c3ccc(C#N)cc3)c2)cc1
active: growth inhibition [4] 100%
inactive: growth inhibition [1] 19% | inhibition [2] 8% | inhibition [3] 4% | outcome [5] | outcome [6] | outcome [7] | outcome [8]

Nc1cccc(CNCc2cccc(-c3cccc(-c4nc5ccccc5[nH]4)c3)c2)c1
inactive: inhibition [2] 1% | inhibition [3] -7% | outcome [5] | outcome [6] | outcome [7] | outcome [8]
active: growth inhibition [1] 84% | growth inhibition [4] 101%

CN(C)CCOc1ccc(NC(=O)NC(C)(C)c2nc(-c3ccc(Cl)c(O)c3)c(-c3ccncc3)[nH]2)cc1
active: growth inhibition [1] 98% | growth inhibition [4] 98%
inactive: inhibition [2] 22% | inhibition [3] 5% | outcome [5] | outcome [6] | outcome [7] | outcome [8]

COc1cccc(-c2nn(C)c3sc(C(=O)NCCN4CCN(c5ccccc5F)CC4)cc23)c1
active: growth inhibition [4] 85%
inactive: growth inhibition [1] 40% | inhibition [2] 9% | inhibition [3] -5% | outcome [5] | outcome [6] | outcome [7] | outcome [8]

O=C(CNC(=O)c1ccc(O)cc1)Nc1ccc(-c2cccc(-c3nc4ccc(C(F)(F)F)cc4[nH]3)c2)cc1
active: growth inhibition [4] 92%
inactive: growth inhibition [1] 47% | inhibition [2] 26% | inhibition [3] 3% | outcome [5] | outcome [6] | outcome [7] | outcome [8]

Cc1cccc(-c2nc(Nc3ccncc3)c3cc(N(C)C)ccc3n2)n1
inactive: inhibition [2] 5% | inhibition [3] -2% | outcome [5] | outcome [6] | outcome [7] | outcome [8]
active: growth inhibition [1] 63% | growth inhibition [4] 98%

O=C(Nc1ccc(N2CCN(c3ncccc3C(F)(F)F)CC2)nc1)c1cccs1
inactive: growth inhibition [1] 40% | inhibition [2] 7% | inhibition [3] -7% | outcome [5] | outcome [6] | outcome [7] | outcome [8]
active: growth inhibition [4] 83%

COc1cc2c(cc1OC)CC(NCc1ccc(-c3ccc4nc[nH]c4c3)cc1)C2
inactive: inhibition [2] 40% | inhibition [3] 0% | outcome [5] | outcome [6] | outcome [7] | outcome [8]
active: growth inhibition [1] 92% | growth inhibition [4] 97%

CCc1cc(NC(=O)Nc2ccnc3ccccc23)ccc1OC
inactive: growth inhibition [1] 24% | inhibition [2] -6% | inhibition [3] 2% | outcome [5] | outcome [6] | outcome [7] | outcome [8]
active: growth inhibition [4] 85%

O=C(/C=C/c1c(Cl)cccc1Cl)NC1CCC(CN2CCC(c3c[nH]c4ccncc34)CC2)CC1 (stereo not given)
inactive: inhibition [3] 2% | outcome [5] | outcome [6] | outcome [7] | outcome [8]
active: growth inhibition [1] 100% | inhibition [2] 78% | growth inhibition [4] 99%

Clc1cccc(-c2nc(Nc3ccnc(-c4ccc(CN5CCOCC5)cc4)c3)c3ccccc3n2)c1
active: growth inhibition [1] 65% | growth inhibition [4] 100%
inactive: inhibition [2] 8% | inhibition [3] -4% | outcome [5] | outcome [6] | outcome [7] | outcome [8]

COc1cccc(C=NNc2cc(C)nc3c(OC)cccc23)c1
active: growth inhibition [1] 58% | growth inhibition [4] 99%
inactive: inhibition [2] 6% | inhibition [3] -6% | outcome [5] | outcome [6] | outcome [7] | outcome [8]

Cc1ccc2c(=O)cc(CCc3cccc(F)c3F)n(CC(=O)N(Cc3ccc(-c4ccc(C(F)(F)F)cc4)cc3)C3CCN(C(C)C)CC3)c2n1
active: inhibition [2] 58% | growth inhibition [4] 100%
inactive: growth inhibition [1] 49% | inhibition [3] -2% | outcome [5] | outcome [6] | outcome [7] | outcome [8]

O=C(CN1CCC2(CCC1=O)CC(=O)c1ccccc1O2)NCCN1CCOCC1 (stereo not given)
inactive: growth inhibition [1] -4% | inhibition [2] 6% | inhibition [3] -4% | outcome [5] | outcome [6] | outcome [7] | outcome [8]
active: growth inhibition [4] 101%

CC(NC(=O)c1ccc(O)c(-c2ccc(Cl)c(Cl)c2)c1)C(=O)NCCN1CCCC1 (stereo not given)
active: growth inhibition [4] 99%
inactive: growth inhibition [1] 9% | inhibition [2] -5% | inhibition [3] -2% | outcome [5] | outcome [6] | outcome [7] | outcome [8]

Cc1cc(N2CCN(C(=O)OC(C)(C)C)CC2)ccc1N
inactive: growth inhibition [1] 38% | inhibition [2] 11% | inhibition [3] -2% | outcome [5] | outcome [6] | outcome [7] | outcome [8]
active: growth inhibition [4] 92%

Nc1nc(N)c2c(Oc3cccnc3)cccc2n1
active: inhibition [2] 65% | growth inhibition [4] 93%
inactive: growth inhibition [1] -1% | inhibition [3] 6% | outcome [5] | outcome [6] | outcome [7] | outcome [8]

CN(C1CCC(NC(=O)/C=C/c2ccccc2)CC1)C1CC2(CCN(C(=O)OC(C)(C)C)CC2)c2ccccc21 (stereo not given)
active: growth inhibition [1] 95% | growth inhibition [4] 95%
inactive: inhibition [2] 16% | inhibition [3] 5% | outcome [5] | outcome [6] | outcome [7] | outcome [8]

O=C(Nc1ccc(OC2CCN(Cc3ccsc3)CC2)c(Cl)c1)c1ccco1
active: growth inhibition [1] 85% | growth inhibition [4] 87%
inactive: inhibition [2] 7% | inhibition [3] -4% | outcome [5] | outcome [6] | outcome [7] | outcome [8]

O=C(NCCN1CCCC1)N1CCCN(c2ncnc3cc(-c4ccc(Cl)cc4)sc23)CC1
active: growth inhibition [4] 96%
inactive: growth inhibition [1] 32% | inhibition [2] 13% | inhibition [3] 6% | outcome [5] | outcome [6] | outcome [7] | outcome [8]
